Records with an inconclusive call do not appear. Activity calls are given as the source filed them. Unless noted, calls come from the whole dose curve.
Legend:
[1] = Nuclear factor erythroid 2-related factor 2/antioxidant responsive element (Nrf2/ARE) small molecule agonists: qHTS cell viability counter screen in human keratinocytes (AID 1919968; active = well fitted curve in the direction sought with a large enough effect in the repeat runs; an effect the other way counts as inactive or inconclusive; note: nearly all actives have a fitted effect of over 55% in size)
How it was run: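 Cytotoxicity was multiplexed with the Nrf2/ARE luciferase assay in the same wells. Stably transfected HaCaT keratinocytes were treated with test compounds for 23 h at 37 C. Cell viability was then measured by CellTiter-Fluor fluorescence.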

[2] = Nuclear factor erythroid 2-related factor 2/antioxidant responsive element (Nrf2/ARE) small molecule agonists: luciferase reporter gene qHTS assay in human keratinocytes (AID 1919969); note: nearly all actives have a fitted effect of over 35% in size
[3] = target: Gonadotropin-releasing hormone receptor (Homo sapiens) (UniProt P30968); experiment: Human gonadotropin-releasing hormone receptor (GnRHR) small molecule agonists, calcium flux assay in GnRHR-HEK293 cells (AID 1920063); note: nearly all actives have a fitted effect of over 35% in size
Sequence of Gonadotropin-releasing hormone receptor (Homo sapiens) (P30968 whole entry, looked up): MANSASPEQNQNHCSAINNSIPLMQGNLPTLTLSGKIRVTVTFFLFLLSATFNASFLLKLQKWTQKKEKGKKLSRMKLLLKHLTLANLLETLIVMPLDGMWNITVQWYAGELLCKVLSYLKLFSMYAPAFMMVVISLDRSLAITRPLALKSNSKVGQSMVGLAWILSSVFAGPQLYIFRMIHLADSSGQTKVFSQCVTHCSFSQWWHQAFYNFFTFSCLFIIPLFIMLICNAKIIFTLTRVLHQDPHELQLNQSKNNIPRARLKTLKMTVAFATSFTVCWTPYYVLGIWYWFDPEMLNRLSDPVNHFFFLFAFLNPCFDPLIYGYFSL
How it was run: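 Agonist activity was measured as intracellular calcium flux in HEK293 cells engineered to stably express human GnRHR. After dye loading for 1 hour at 37 C, compounds in DMSO were added and fluorescence was followed for 3 minutes.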

[4] = target: KiSS-1 receptor (Homo sapiens) (UniProt Q969F8); experiment: Human kisspeptin (KISS1R) small molecule agonists, calcium flux assay in KISS1R-HEK293 cells (AID 1920064; active = well fitted curve in the direction sought with a large enough effect in the repeat runs; an effect the other way counts as inactive or inconclusive)
Sequence of KiSS-1 receptor (Homo sapiens) (Q969F8 whole entry, looked up): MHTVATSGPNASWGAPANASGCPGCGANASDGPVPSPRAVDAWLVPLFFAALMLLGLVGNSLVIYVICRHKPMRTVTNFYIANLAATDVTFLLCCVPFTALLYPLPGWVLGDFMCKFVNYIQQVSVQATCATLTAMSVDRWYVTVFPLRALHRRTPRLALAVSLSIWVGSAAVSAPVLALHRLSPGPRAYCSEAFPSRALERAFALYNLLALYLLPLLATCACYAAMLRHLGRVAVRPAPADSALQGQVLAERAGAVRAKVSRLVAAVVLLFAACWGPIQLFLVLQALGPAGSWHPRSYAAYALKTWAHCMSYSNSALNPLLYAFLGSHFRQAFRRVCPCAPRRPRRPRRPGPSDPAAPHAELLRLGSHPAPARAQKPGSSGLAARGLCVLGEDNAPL
How it was run: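 Agonist activity is monitored as intracellular calcium rise in engineered HEK293 cells carrying human KISS1R. Cells are dye-loaded for 1 h at 37 C before compound addition, and fluorescence is recorded for 3 min.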

[5] = G protein-coupled receptor (GPCR) small molecule agonists, calcium flux assay: HEK293 wild type cell line counter screen (AID 1920065)
How it was run: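 Seed cells, incubate 18 h (37 C, 5% CO2); add calcium dye, 1 h at 37 C; pin-transfer compounds, ATP control or DMSO; read fluorescence 480/540 nm each second for 3 min.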

[6] = p53 small molecule agonists, cell-based qHTS assay with human liver microsomes (AID 1963577)
How it was run: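 p53RE-bla cells, 4,000/well, compound added after 5 h, with human liver microsomes 0.5 mg/mL and NADPH 0.5 mg/mL final; 16 h at 37 C, then LiveBLAzer 2 h RT, fluorescence.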

[7] = p53 small molecule agonists, cell-based qHTS assay with rat liver microsomes (AID 1963578)
How it was run: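 p53RE-bla cells, 4,000/well, pre-incubated 5 h, then given compounds plus rat liver microsomes (0.5 mg/mL final) and NADPH (0.5 mg/mL final). Incubation 16 h at 37 C; beta-lactamase reporter read by LiveBLAzer fluorescence after 2 h at room temperature.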

[8] = p53 small molecule agonists, cell-based qHTS assay with human liver microsomes: qHTS cell viability counter screen (AID 1963579); note: nearly all actives have a fitted effect of over 45% in size
How it was run: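 p53RE-bla cells, 4,000/well, dosed 5 hours after plating, with human liver microsomes (0.5 mg/mL final) plus NADPH (0.5 mg/mL final), 16 hours at 37 C. Viability read as CellTiter-Glo luminescence after 30 min at room temperature.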

[9] = p53 small molecule agonists, cell-based qHTS assay with rat liver microsomes: qHTS cell viability counter screen (AID 1963580); note: nearly all actives have a fitted effect of over 45% in size
How it was run: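 After the beta-lactamase ratio was read, CellTiter-Glo was added to the same wells and luminescence measured at 30 min; cells had been treated 16 h at 37 C with compounds, rat liver microsomes and NADPH (0.5 mg/mL final each).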

[10] = p53 small molecule agonists, cell-based qHTS assay: qHTS cell viability counter screen (AID 1963581); note: nearly all actives have a fitted effect of over 45% in size
How it was run: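 Viability was counter-screened in parallel with the p53 agonist reporter by measuring intracellular ATP luminescence in the same HCT-116 p53RE-bla wells after 16 h compound treatment at 37 C.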

[11] = p53 small molecule agonists, cell-based qHTS assay (AID 1963582; active = well fitted activation curve with a large enough effect in the signal ratio in the repeat runs, not every such curve was filed as active; the % refers to the signal ratio)
How it was run: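 Cells carrying a p53-responsive bla reporter are treated with test compounds for 16 h at 37 C; beta-lactamase activity is then detected with LiveBLAzer B/G FRET substrate after 2 h at room temperature.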

[12] = target: 5-hydroxytryptamine receptor 2A (Homo sapiens) (UniProt P28223); experiment: 5-hydroxytryptamine receptor 2A (HTR2A) small molecule antagonists, cell-based qHTS assay (AID 1963586); note: nearly all actives have a fitted effect of over 45% in size
Sequence of 5-hydroxytryptamine receptor 2A (Homo sapiens) (P28223 whole entry, looked up): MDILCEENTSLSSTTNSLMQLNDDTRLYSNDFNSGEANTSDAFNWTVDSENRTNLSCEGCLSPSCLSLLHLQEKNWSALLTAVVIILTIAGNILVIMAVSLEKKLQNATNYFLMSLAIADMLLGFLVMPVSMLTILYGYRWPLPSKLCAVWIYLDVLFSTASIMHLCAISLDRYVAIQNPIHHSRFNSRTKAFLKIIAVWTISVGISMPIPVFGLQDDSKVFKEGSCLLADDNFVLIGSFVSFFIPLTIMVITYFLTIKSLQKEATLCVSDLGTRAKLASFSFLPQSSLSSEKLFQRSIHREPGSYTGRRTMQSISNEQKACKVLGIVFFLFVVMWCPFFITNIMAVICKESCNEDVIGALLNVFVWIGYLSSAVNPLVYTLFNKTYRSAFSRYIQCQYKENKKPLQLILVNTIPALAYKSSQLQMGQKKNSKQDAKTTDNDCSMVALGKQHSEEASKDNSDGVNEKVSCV
How it was run: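 CHO cells stably expressing human HTR2A were plated for 18 h at 37 C, then loaded with calcium dye for 1 h. Compounds were preincubated 5 min at room temperature before DOI (4 nM solution) was added. Kinetic fluorescence was read for 3 min.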

[13] = target: 5-hydroxytryptamine receptor 2A (Homo sapiens) (UniProt P28223); experiment: 5-hydroxytryptamine receptor 2A (HTR2A) small molecule agonists, cell-based qHTS assay (AID 1963587); note: nearly all actives have a fitted effect of over 30% in size
How it was run: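 CHO cells stably expressing human HTR2A, plated 18 h, loaded with calcium dye 1 h at 37 C. Agonist mode: compounds added and intracellular calcium fluorescence recorded kinetically for 2 min at 1 sec intervals.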

[14] = target: Muscarinic acetylcholine receptor M1 (Homo sapiens) (UniProt P11229); experiment: Cholinergic receptor muscarinic 1 (CHRM1) small molecule agonists, cell-based qHTS assay (AID 1963589); note: nearly all actives have a fitted effect of over 35% in size
Sequence of Muscarinic acetylcholine receptor M1 (Homo sapiens) (P11229 whole entry, looked up): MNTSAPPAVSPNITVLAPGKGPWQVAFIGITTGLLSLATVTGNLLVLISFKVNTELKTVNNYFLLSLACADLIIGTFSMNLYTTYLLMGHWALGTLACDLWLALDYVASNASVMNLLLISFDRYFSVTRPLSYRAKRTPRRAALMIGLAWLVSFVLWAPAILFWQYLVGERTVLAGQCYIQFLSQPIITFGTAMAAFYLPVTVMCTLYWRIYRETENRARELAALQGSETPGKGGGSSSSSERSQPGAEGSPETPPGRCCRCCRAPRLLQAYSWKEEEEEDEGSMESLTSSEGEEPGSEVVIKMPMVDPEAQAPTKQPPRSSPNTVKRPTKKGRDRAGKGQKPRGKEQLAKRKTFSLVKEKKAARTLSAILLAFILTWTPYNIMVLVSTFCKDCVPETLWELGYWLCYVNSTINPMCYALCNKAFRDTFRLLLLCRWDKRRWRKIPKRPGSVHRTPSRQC
How it was run: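 Cells were plated and incubated 18 h at 37 C/5% CO2, loaded with calcium dye for 1 h at 37 C, then treated with compounds in DMSO. Fluorescence was recorded kinetically at 1 sec intervals.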

[15] = cAMP Responsive Elements (CRE) small molecule agonists, cell-based qHTS assay (AID 1963590)
How it was run: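 Cells carrying a CRE-driven beta-lactamase reporter (HEK 293T) are seeded, incubated overnight (18 h), and treated with test compounds for 3 h at 37 C; reporter activity is then detected with a FRET substrate after 2 h at room temperature.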

[16] = cAMP Responsive Elements (CRE) small molecule antagonists, cell-based qHTS assay (AID 1963591; active = well fitted inhibition curve with a large enough effect in the signal ratio in the repeat runs, not every such curve was filed as active; the % refers to the signal ratio)
How it was run: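 Cells (CRE-bla HEK 293T, DMEM with 10% dialyzed FBS and 25 mM HEPES) are seeded and incubated 18 h. Compounds are added with NKH477 agonist at 0.25 uM final for 3 h, then FRET substrate for 2 h.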

[17] = target: Beta-2 adrenergic receptor (Homo sapiens) (UniProt P07550); experiment: Adrenergic beta2 receptor (ADRB2) small molecule antagonists, cell-based qHTS assay (AID 1963592); note: series mostly up to about 92 µM; nearly all actives have a fitted effect of over 50% in size
Sequence of Beta-2 adrenergic receptor (Homo sapiens) (P07550 whole entry, looked up): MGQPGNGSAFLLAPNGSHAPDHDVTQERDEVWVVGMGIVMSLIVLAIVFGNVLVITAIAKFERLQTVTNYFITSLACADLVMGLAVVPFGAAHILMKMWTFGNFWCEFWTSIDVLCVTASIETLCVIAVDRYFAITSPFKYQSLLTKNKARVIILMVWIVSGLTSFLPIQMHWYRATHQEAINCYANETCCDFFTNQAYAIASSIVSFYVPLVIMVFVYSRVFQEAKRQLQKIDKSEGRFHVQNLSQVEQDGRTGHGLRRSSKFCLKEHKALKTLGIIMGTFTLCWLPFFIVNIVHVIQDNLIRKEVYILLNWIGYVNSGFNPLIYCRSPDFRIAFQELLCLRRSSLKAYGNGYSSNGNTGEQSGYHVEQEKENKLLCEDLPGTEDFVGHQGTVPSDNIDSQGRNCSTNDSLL
How it was run: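 Assay format: CHO-ADRB2 cells, 18-20hr seeding at 37C/5% CO2, then compound plus 1nM isoproterenol agonist mix for 0.5hr RT. Homogeneous time-resolved fluorescence cAMP detection after 1hr, expressed as 665/615 nm ratio.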

[18] = target: D(2) dopamine receptor (Homo sapiens) (UniProt P14416); experiment: Dopamine D2 receptor (DRD2) small molecule agonists, cell-based qHTS assay (AID 1963594); note: nearly all actives have a fitted effect of over 35% in size
Sequence of D(2) dopamine receptor (Homo sapiens) (P14416 whole entry, looked up): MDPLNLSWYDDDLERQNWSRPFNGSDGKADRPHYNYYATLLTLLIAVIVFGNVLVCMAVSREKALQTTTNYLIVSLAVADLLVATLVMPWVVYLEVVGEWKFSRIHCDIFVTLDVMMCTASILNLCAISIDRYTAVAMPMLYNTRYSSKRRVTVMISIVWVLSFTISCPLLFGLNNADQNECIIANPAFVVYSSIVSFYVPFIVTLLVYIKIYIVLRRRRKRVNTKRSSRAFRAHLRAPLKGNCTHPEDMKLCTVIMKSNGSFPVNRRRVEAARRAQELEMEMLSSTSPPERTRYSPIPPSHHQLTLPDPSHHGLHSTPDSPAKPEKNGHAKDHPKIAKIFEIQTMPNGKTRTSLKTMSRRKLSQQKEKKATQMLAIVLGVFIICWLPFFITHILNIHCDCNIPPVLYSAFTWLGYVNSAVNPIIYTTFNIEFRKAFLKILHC
How it was run: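 HEK293 cells stably expressing human DRD2, pre-treated with PDE inhibitor Ro20-1724 (0.1 mM final) and compound 10 min at room temperature, then stimulated with NKH477 (200nM […]) for 30 min. cAMP read by HTRF (665/620 nm).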

[19] = target: D(2) dopamine receptor (Homo sapiens) (UniProt P14416); experiment: Dopamine D2 receptor (DRD2) small molecule antagonists, cell-based qHTS assay (AID 1963595; active = well fitted inhibition curve with a large enough effect in the signal ratio in the repeat runs, with a control signal flat; the % refers to the signal ratio)
How it was run: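 HTRF cAMP read-out at 665 and 620 nm emission (340 nm excitation). Antagonist mode: compounds were tested against 12 nM quinpirole in DRD2-HEK293 cells, with 200 nM NKH477 raising cAMP and 0.1 mM Ro20-1724 blocking its breakdown.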

[20] = target: Muscarinic acetylcholine receptor M1 (Homo sapiens) (UniProt P11229); experiment: Cholinergic receptor muscarinic 1 (CHRM1) small molecule antagonists, cell-based qHTS assay (AID 1963588); note: nearly all actives have a fitted effect of over 40% in size
How it was run: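 Compounds were tested at 15 concentrations in three independent runs. Dye-loaded CHRM1-CHO cells were exposed 5 min at room temperature before stimulation by acetylcholine added at 50nM. Intracellular calcium was read kinetically on FDSS for 3 min.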

Measured: Potency

CCC(C(=O)OCCN(CC)CC)c1ccccc1 (centres undefined)
inactive: [1] | [2] | [3] | [4] | [5] | [6] | [7] | [8] | [9] | [10] | [11] | [12] | [13] | [14] | [15] | [16] | [17] | [18] | [19]

CCCCCCC(O)CCCCCCCCCCC(=O)OC (centres undefined)
inactive: [1] | [2] | [3] | [4] | [5] | [6] | [7] | [8] | [9] | [10] | [11] | [12] | [13] | [14] | [16] | [17] | [18] | [19]

O=C1OC(=O)c2cc([N+](=O)[O-])ccc21
inactive: [1] | [2] | [3] | [4] | [5] | [6] | [7] | [8] | [9] | [10] | [11] | [12] | [13] | [14] | [15] | [16] | [18] | [19]

Cc1ccnc(N)c1
inactive: [1] | [2] | [3] | [4] | [5] | [6] | [7] | [8] | [9] | [10] | [11] | [12] | [13] | [14] | [15] | [16] | [17] | [18] | [19]

CCC1CO1 (centres undefined)
inactive: [1] | [2] | [3] | [4] | [5] | [6] | [7] | [8] | [9] | [10] | [11] | [12] | [13] | [14] | [15] | [16] | [17] | [18] | [19]

O=C(O)c1ccccc1NCCc1ccccc1
inactive: [1] | [2] | [3] | [4] | [5] | [6] | [7] | [8] | [9] | [10] | [11] | [12] | [13] | [20] | [16] | [17] | [18] | [19]

OC(CCN1CCCCC1)(c1ccccc1)c1ccccc1
inactive: [1] | [2] | [3] | [4] | [5] | [6] | [7] | [8] | [9] | [10] | [11] | [12] | [13] | [14] | [15] | [16] | [17] | [18] | [19]

CC(CO)(CO)C(=O)O
inactive: [1] | [2] | [3] | [4] | [5] | [6] | [7] | [8] | [9] | [10] | [11] | [12] | [13] | [14] | [15] | [16] | [17] | [18] | [19]

— PubChem BioAssay (Tox21)
